Data taken from PubChem BioAssay.
For some assays here: Results with a measured potency or affinity are listed apart. Calls of active or inactive are those of the source.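 How the source made its calls, unless noted: active means primary screen hit whose fluorescence ratio, in both repeats, exceeds the weak agonist control mean by 3 SD; inactive means the rest.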

Legend:
[1] = tested on: TRPC4 beta (transient receptor potential cation channel C4), mouse; assay: TRPC4 cation channel opening, retest – cell-based, Fluo4 calcium, HEK293 TRPC4beta/mu-opioid, duplicates, 10 µM, confirmation (AID 2426;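 active means fluorescence ratio normalized to control raised more than 50% in primary screen plus both repeat runs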;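 on activation: percent rise of integrated ratio over buffer wells lacking compound which define 0%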); details: Fluo4 calcium fluorescence, at 10 µM; hits give high values
[2] = tested on: transient receptor potential cation channel C4 beta (TRPC4), mouse; assay: TRPC4 cation channel opening, second retest – cell-based, second round, Fluo4, HEK293 TRPC4beta/mu-opioid, 1 µM, confirmation (AID 2461;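 active means primary screen active and over 50% activation in each of two duplicate runs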;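 on activation: 0% = wells without test compound as baseline of integrated fluorescence ratio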); details: Fluo4 calcium fluorescence, at 1 µM; hits give high values
[3] = tested on: TRPC4 (transient receptor potential cation channel C4 beta), mouse; assay: potentiation of DAMGO EC20 TRPC4 response – cell-based, second round, Fluo-4, HEK293 TRPC4beta/mu-opioid, 1 µM, confirmation (AID 2554); details: DAMGO EC20, Fluo-4 calcium flux, at 1 µM; hits give high values
[4] = tested on: TRPC4 beta (transient receptor potential cation channel C4), mouse; assay: potentiation of DAMGO EC20 TRPC4 response – cell-based, Fluo-4, HEK293 TRPC4beta/mu-opioid, confirmation (AID 2555;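 active means primary screen hit whose calcium fluorescence ratio, in both repeats, exceeds the weak agonist control mean by 3 SD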); details: DAMGO EC20, Fluo-4 calcium flux, at 10 µM; hits give high values
[5] = molecular target: Short transient receptor potential channel 4 (Mus musculus) (UniProt Q9QUQ5); assay: blockers of DAMGO-evoked TRPC4 calcium flux – cell-based, Fluo4, HEK293 TRPC4beta/mu-opioid, confirmation (AID 2636;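 active means calcium signal cut by more than 3 SD below the full-agonist control yet still positive, in both repeats and the earlier primary screen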); details: at 10 µM; hits give high values
[6] = molecular target: Short transient receptor potential channel 4 (Mus musculus) (UniProt Q9QUQ5); assay: blockers of DAMGO-evoked TRPC4 calcium flux – cell-based, second round, Fluo4, HEK293 TRPC4beta/mu-opioid, 1 µM, confirmation (AID 2637;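 active means calcium signal ratio cut to more than 3 SD under the fully stimulated control mean yet still positive, in both repeats and the primary screen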;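 on inhibition: percent of integrated ratio relative to wells lacking test compound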); details: at 1 µM; hits give high values
[7] = molecular target: Short transient receptor potential channel 4 (Mus musculus) (UniProt Q9QUQ5); assay: calcium entry via TRPC4 opening agents – cell-based, HEK293 TRPC4/mu-opioid, Fluo-4 calcium, dose response (AID 434937;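 active means primary screen activator hit with a dose response curve and TRPC4 channel activation at any tested dose; inactive means no activation, no dose response, or not a primary hit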)
[8] = molecular target: Short transient receptor potential channel 4 (Mus musculus) (UniProt Q9QUQ5); assay: potentiation of DAMGO-evoked TRPC4 calcium signal – cell-based, HEK293 TRPC4/mu-opioid, Fluo-4 calcium, EC20 DAMGO, dose response (AID 434941;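 active means earlier screen potentiator hit that boosts the TRPC4 ion channel at some dose, with a dose response; inactive means no potentiation, no dose response, or not a prior hit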;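 further: calcium entry triggered by an EC20 dose of DAMGO at the co-expressed mu-opioid receptor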)
[9] = molecular target: Short transient receptor potential channel 6 (Mus musculus) (UniProt Q61143); assay: TRPC6 blockade by TRPC4 inhibitor hits – cell-based, HEK293, membrane potential dye, duplicate, selectivity assay for TRPC4 inhibitor project, confirmation (AID 434948;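 active means active in primary screen and both duplicates, each dropping signal beyond three positive-control SD with fluorescence still positive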); details: HEK293 TRPC6, membrane potential dye fluorescence, at 10 µM; inhibition: hits give high values, stimulated with maximal-effect acetylcholine unless noted; outcome: stimulated with maximal-effect acetylcholine unless noted
[10] = molecular target: Short transient receptor potential channel 6 (Mus musculus) (UniProt Q61143); assay: TRPC6 opening by TRPC4 activator hits – cell-based, HEK293, membrane potential dye, duplicate, selectivity assay for TRPC4 activator project, confirmation (AID 434950;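 active means membrane potential signal rise above negative control mean plus 3 SD in both duplicates, also active in the earlier TRPC4 screen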;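 on activation: 0% = buffer only wells and 100% = acetylcholine maximal-effect wells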); details: HEK293 TRPC6, membrane potential fluorescence, at 10 µM; activation: hits give high values; outcome: activation
[11] = molecular target: Short transient receptor potential channel 6 (Mus musculus) (UniProt Q61143); assay: positive modulators of mouse TRPC6 channel – HEK293 cells, membrane potential dye, duplicate, selectivity assay for TRPC4 potentiator project, confirmation (AID 434952;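 active means compound raising the membrane signal above positive-control mean plus 3 SD in both repeats, and a primary screen hit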); details: HEK293 TRPC6, membrane potential dye fluorescence, at 10 µM; maximal acetylcholine added after compound unless noted
[12] = molecular target: Short transient receptor potential channel 4 (Mus musculus) (UniProt Q9QUQ5); assay: calcium flux activators in TRPC4/5HT1a cells, counter-screen for TRPC4 activator project, cell-based, second counter screen, HEK293 TRPC4/5HT1a, Fluo-4 (AID 434977;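 active means calcium signal rise above buffer-control mean plus 5 SD in both duplicates, and also a hit in the primary screen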;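 on activation: plate controls were assay buffer for no effect and maximal serotonin response for full effect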); details: Fluo-4 calcium flux, at 10 µM; hits give high values
[13] = serotonin-gated TRPC4 signal block – cell-based, second counter screen, HEK293 TRPC4/5HT1a, Fluo-4, counter-screen for TRPC4 inhibitor project, confirmation (AID 434978;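 active means primary screen active whose calcium signal fell more than 3 SD beyond the full-serotonin control mean in both duplicate plates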;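 on outcome: serotonin given first at submaximal then at maximal dose after compound preincubation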); details: Fluo-4 calcium flux, at 10 µM; inhibition: hits give high values, serotonin added to trigger calcium flux unless noted; outcome: serotonin added to trigger calcium flux unless noted
[14] = tested on: TRPC4 (mouse), co-expressed with 5HT1a in HEK293; assay: enhancement of serotonin-evoked TRPC4 response – cell-based, second counter screen, HEK293 TRPC4/5HT1a, Fluo-4, counter-screen for TRPC4 potentiator project, confirmation (AID 434979;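 active means signal rise over 3 SD above mean of control wells given weak agonist, in both repeats and first screen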); details: Fluo-4 calcium flux, at 10 µM; outcome: serotonin added at its EC20 dose unless noted; potentiation: hits give high values, serotonin added at its EC20 dose unless noted
[15] = nonspecific calcium rise without TRPC4 – cell-based, HEK293 mu-opioid receptor line, counter-screen for TRPC4 activator project, confirmation (AID 449723;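 active means hit in primary screen, with calcium signal over 5 SD above buffer well mean in both duplicates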;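 further: counter screen cells carry the mu-opioid receptor alone and lack TRPC4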); details: HEK293 mu-opioid cells, Fluo-4 calcium fluorescence, at 10 µM; hits give high values
[16] = nonspecific potentiation of DAMGO calcium response – cell-based, HEK293 mu-opioid receptor line, counter-screen for TRPC4 allosteric potentiator project, confirmation (AID 449724;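 active means calcium signal rise more than 3 SD above the low-dose agonist control mean, in both duplicate plates and the primary screen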); details: HEK293 mu-opioid receptor cells, Fluo-4 calcium flux, at 10 µM; compound added before EC20 DAMGO stimulus unless noted
[17] = molecular target: Short transient receptor potential channel 4 (Mus musculus) (UniProt Q9QUQ5); assay: block of DAMGO-driven TRPC4 calcium entry – cell-based, HEK293 TRPC4/mu-opioid, Fluo-4 calcium, dose response (AID 434942;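 active means primary screen inhibitor hit that blocks the TRPC4 channel at some tested dose, yielding a dose curve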)

Short transient receptor potential channel 4 (Mus musculus), sequence (Q9QUQ5 whole entry, looked up): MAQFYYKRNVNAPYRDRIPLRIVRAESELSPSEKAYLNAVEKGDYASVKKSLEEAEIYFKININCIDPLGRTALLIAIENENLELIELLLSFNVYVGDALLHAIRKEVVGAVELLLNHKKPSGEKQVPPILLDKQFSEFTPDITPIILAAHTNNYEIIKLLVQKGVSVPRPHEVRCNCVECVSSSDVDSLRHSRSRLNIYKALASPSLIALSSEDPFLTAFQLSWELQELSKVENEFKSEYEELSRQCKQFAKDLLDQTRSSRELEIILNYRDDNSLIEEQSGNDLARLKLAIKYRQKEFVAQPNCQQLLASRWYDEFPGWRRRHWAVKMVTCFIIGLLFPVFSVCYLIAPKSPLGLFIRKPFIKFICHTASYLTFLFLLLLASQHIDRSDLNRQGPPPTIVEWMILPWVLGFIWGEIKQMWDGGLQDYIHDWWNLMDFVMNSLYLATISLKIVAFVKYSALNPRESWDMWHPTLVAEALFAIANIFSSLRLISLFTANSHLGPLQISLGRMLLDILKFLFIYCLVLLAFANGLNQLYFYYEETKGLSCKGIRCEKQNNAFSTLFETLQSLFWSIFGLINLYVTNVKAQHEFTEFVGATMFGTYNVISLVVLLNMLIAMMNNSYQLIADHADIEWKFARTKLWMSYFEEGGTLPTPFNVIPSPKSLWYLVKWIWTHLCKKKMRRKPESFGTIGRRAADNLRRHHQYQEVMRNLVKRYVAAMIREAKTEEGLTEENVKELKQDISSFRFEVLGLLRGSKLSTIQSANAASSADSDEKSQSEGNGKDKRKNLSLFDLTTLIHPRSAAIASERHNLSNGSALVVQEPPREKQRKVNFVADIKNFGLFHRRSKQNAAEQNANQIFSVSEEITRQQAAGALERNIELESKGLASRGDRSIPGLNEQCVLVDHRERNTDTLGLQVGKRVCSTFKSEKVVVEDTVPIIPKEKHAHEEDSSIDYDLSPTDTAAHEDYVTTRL
Short transient receptor potential channel 6 (Mus musculus), sequence (Q61143 whole entry, looked up): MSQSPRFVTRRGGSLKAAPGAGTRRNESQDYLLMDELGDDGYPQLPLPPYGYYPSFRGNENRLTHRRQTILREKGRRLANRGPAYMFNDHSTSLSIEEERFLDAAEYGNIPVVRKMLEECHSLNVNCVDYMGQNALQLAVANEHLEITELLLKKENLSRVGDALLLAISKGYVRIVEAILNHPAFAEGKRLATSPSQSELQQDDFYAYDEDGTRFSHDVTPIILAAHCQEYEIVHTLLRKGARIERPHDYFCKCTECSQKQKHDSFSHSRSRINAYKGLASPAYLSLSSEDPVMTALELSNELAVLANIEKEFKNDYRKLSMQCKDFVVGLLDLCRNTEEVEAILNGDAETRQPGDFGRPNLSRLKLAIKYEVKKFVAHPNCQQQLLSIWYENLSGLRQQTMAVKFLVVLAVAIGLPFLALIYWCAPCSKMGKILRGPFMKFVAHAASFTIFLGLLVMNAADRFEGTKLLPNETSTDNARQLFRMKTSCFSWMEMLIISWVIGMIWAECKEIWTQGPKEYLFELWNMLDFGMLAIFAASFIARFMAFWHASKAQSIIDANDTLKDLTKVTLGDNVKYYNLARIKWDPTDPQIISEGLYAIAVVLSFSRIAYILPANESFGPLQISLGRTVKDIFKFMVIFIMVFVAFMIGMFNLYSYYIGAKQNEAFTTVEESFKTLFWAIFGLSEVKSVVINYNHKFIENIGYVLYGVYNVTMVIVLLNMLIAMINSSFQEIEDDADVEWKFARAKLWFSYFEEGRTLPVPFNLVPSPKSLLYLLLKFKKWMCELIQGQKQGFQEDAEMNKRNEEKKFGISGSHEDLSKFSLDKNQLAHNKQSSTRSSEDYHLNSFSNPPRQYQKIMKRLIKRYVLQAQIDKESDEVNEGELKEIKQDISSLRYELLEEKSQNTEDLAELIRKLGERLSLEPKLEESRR

COc1ccc(C)cc1NC1=NC(C)(C)CS1
inactive: outcome [1] | outcome [2] | outcome [3] | outcome [4] | outcome [7] | outcome [8] | outcome [9] | outcome [10] | outcome [11] | outcome [12] | outcome [13] | outcome [14] | outcome [15] | outcome [16]
active: inhibition [5] 89% | inhibition [6] 42%

COc1ccc(Br)cc1CN1CCN(C(=O)Cc2ccccc2)CC1
active: inhibition [5] 89% | inhibition [13] 20.6%
inactive: outcome [1] | outcome [2] | outcome [3] | outcome [4] | outcome [6] | outcome [7] | outcome [8] | outcome [9] | outcome [10] | outcome [11] | outcome [12] | outcome [14] | outcome [15] | outcome [16]

CC(N)Cc1c[nH]c2cc3c(cc12)OCCO3 (centres undefined)
inactive: outcome [3] | outcome [4] | outcome [5] | outcome [6] | outcome [8] | outcome [17] | outcome [9] inactive [setting not given] | outcome [10] | outcome [11] inactive [setting not given] | outcome [13] inactive [setting not given] | outcome [14] inactive [setting not given] | outcome [15] | outcome [16] inactive [setting not given]
active: activation [1] 195% | activation [2] 60% | activation [12] 107%

O=C(CCCc1ccccc1)NCCc1cnc[nH]1
active: activation [1] 137% | activation [12] 35.3%
inactive: outcome [2] | outcome [3] | outcome [4] | outcome [5] | outcome [6] | outcome [8] | outcome [17] | outcome [9] | outcome [10] | outcome [11] | outcome [13] | outcome [14] | outcome [15] | outcome [16]

COc1ccc(C(=O)C2CCCN(C3CSCCSC3)C2)cc1OC (centres undefined)
inactive: outcome [3] | outcome [4] | outcome [5] | outcome [6] | outcome [8] | outcome [17] | outcome [9] | outcome [11] | outcome [13] | outcome [14] | outcome [15] | outcome [16]
active: activation [1] 166% | activation [2] 86% | activation [10] 33.5% | activation [12] 87.7%

CC1CN(c2ccc([N+](=O)[O-])c3cccnc23)CC(C)N1 (centres undefined)
inactive: outcome [3] | outcome [4] | outcome [5] | outcome [6] | outcome [8] | outcome [17] | outcome [9] | outcome [10] | outcome [11] | outcome [13] | outcome [14] | outcome [15] | outcome [16]
active: activation [1] 108% | activation [2] 81% | activation [12] 35.7%

O=[N+]([O-])c1ccc(N2CCCNCC2)c2ncccc12
active: activation [1] 133% | activation [2] 139% | activation [12] 55.8%
inactive: outcome [3] | outcome [4] | outcome [5] | outcome [6] | outcome [8] | outcome [17] | outcome [9] | outcome [10] | outcome [11] | outcome [13] | outcome [14] | outcome [15] | outcome [16]

Fc1cccc(C2NCCc3[nH]cnc32)c1 (centres undefined)
inactive: outcome [2] | outcome [3] | outcome [4] | outcome [5] | outcome [6] | outcome [8] | outcome [17] | outcome [9] | outcome [10] | outcome [11] | outcome [13] | outcome [14] | outcome [15] | outcome [16]
active: activation [1] 201% | activation [12] 53.4%

Cc1ccccc1C(O)(Cc1ccccc1)C1CN2CCC1CC2 (centres undefined)
inactive: outcome [2] | outcome [3] | outcome [4] | outcome [5] | outcome [6] | outcome [8] | outcome [17] | outcome [9] | outcome [11] | outcome [12] | outcome [13] | outcome [14] | outcome [15] | outcome [16]
active: activation [1] 109% | activation [10] 51%

CNCCc1nc(N)n[nH]1
inactive: outcome [3] | outcome [4] | outcome [5] | outcome [6] | outcome [8] | outcome [17] | outcome [9] | outcome [10] | outcome [11] | outcome [13] | outcome [14] | outcome [15] | outcome [16]
active: activation [1] 160% | activation [2] 172% | activation [12] 146%

COC(=O)C1=CCCN(C)C1
active: activation [1] 96% | activation [10] 70% | activation [12] 43.8% | activation [15] 19.7%
inactive: outcome [2] | outcome [3] | outcome [4] | outcome [5] | outcome [6] | outcome [8] | outcome [17] | outcome [9] | outcome [11] | outcome [13] | outcome [14] | outcome [16]

O=C1OC(c2ccc([N+](=O)[O-])cc2)=N/C1=C/N1CC2CC(C1)c1cccc(=O)n1C2 (centres undefined)
inactive: outcome [2] | outcome [3] | outcome [4] | outcome [5] | outcome [6] | outcome [8] | outcome [17] | outcome [9] | outcome [11] | outcome [13] | outcome [14] | outcome [16]
active: activation [1] 158% | activation [10] 254% | activation [12] 64.7% | activation [15] 55.4%

CCN(CC)c1ccc(/C=C/[N+](=O)[O-])cc1
inactive: outcome [2] | outcome [3] | outcome [4] | outcome [5] | outcome [6] | outcome [8] | outcome [17] | outcome [9] | outcome [11] | outcome [13] | outcome [14] | outcome [16]
active: activation [1] 96% | activation [10] 906% | activation [12] 67.9% | activation [15] 113%

c1ccc2oc(N3CCNCC3)nc2c1
active: activation [1] 81% | activation [2] 53% | potentiation [4] 19% | activation [12] 24.8% | potentiation [14] 31.8%
inactive: outcome [3] | outcome [5] | outcome [6] | outcome [8] | outcome [17] | outcome [9] | outcome [10] | outcome [11] | outcome [13] | outcome [15] | outcome [16]
